{"source": "ChEMBL document CHEMBL4513216", "about": "“Probing the Open Global Health Chemical Diversity Library for Multistage-Active Starting Points for Next-Generation Antimalarials” (ACS Infect Dis, 2020)", "note": "The campaign covered roughly 68,000 compounds. About 2,700 (4%) showed an effect of 50% or more. The entries come from a sample that favours strong results as a whole.", "data": [{"test_system": "Plasmodium berghei", "assay": "Screen against P. berghei liver stage (PbLuc), transformed with Luciferase, at 2uM", "format": "functional, HepG2", "settings": "tested at 2 uM", "units": {"INHIBITION": "%"}, "values": [{"smiles": "COc1ccccc1C1Cn2ccnc2CN1Cc1c[nH]nc1C", "note": "(stereo not drawn)", "INHIBITION": -67.25}, {"smiles": "COc1ncc(C(=O)N2CCC3(CC2)C(=O)Nc2ccccc23)cn1", "INHIBITION": 50.32}, {"smiles": "CCc1ccc(CCNc2ncnc3c2CCN(C(=O)C2CC2)C3)cc1", "INHIBITION": 55.66}, {"smiles": "Cc1cc(-c2cnc(C)nc2CN(C)C(=O)c2ccccn2)on1", "INHIBITION": -0.54}, {"smiles": "CCOC(=O)c1cnn(-c2cc(Oc3cccc(C)c3)ncn2)c1N", "INHIBITION": -58.53}, {"smiles": "COCc1nn(C(C)C)c2c1CCN(Cc1ccsc1)C2", "INHIBITION": 23.43}, {"smiles": "CC(=O)N1CCN(C(=O)C[C@@H]2C[C@@H](C(C)C)[C@H](CC#N)C=C2C)CC1", "INHIBITION": 46.32}, {"smiles": "CO[C@@H]1CC[C@@H](NC(=O)c2ccc(OCCN3CCCC3)cc2)[C@H]1O", "INHIBITION": -1.51}, {"smiles": "CC(=O)N(C)C1CCN(C(=O)NCC(C)Cc2cccs2)CC1", "note": "(stereo not drawn)", "INHIBITION": 60.9}, {"smiles": "COc1ccccc1CN1C[C@@H]2COC[C@]2(COCc2ccncc2)C1", "INHIBITION": 38.11}, {"smiles": "Cc1nc2c(c(N3CCCC(OCc4ccccn4)C3)n1)CCNCC2", "note": "(stereo not drawn)", "INHIBITION": 20.71}, {"smiles": "COc1cccc(-c2noc(C3CCN(CC4CCCCC4)C3)n2)c1", "note": "(stereo not drawn)", "INHIBITION": 30.29}, {"smiles": "COc1ccc2[nH]c(=O)c(CN(C)CCN3CCCC3)cc2c1", "INHIBITION": 56.16}, {"smiles": "CN(Cc1c(F)cccc1Cl)C(=O)Nc1cnn(CC(N)=O)c1", "INHIBITION": 11.07}, {"smiles": "CCn1c(Nc2ccccc2OC)nc2c(C)nn(C)c2c1=O", "INHIBITION": -18.88}, {"smiles": "COc1ccc(CN2CC[C@@H]3[C@H]2CCC(=O)N3c2cnn(C)c2)cc1", "INHIBITION": -41.29}, {"smiles": "Cc1c(C(=O)N[C@@H]2CC[C@@H](N3CCCC3)[C@@H]2O)[nH]c2ccc(F)cc12", "INHIBITION": 30.96}, {"smiles": "CCN(C(=O)CN(CC(N)=O)C(C)C)C1=CCCC1", "INHIBITION": 25.21}, {"smiles": "O=C(N[C@]12CC1CN(C(=O)c1ccco1)C2)c1cccc(F)c1", "note": "(stereo partly drawn)", "INHIBITION": 52.36}, {"smiles": "O=C(O)c1cc2c(nc1-c1ccncc1)CCN(C1CCOC1)CC2", "note": "(stereo not drawn)", "INHIBITION": -6.71}, {"smiles": "Cc1nc2cc(=O)[nH]n2c(C)c1CNC(=O)c1cnn(C(C)(C)C)c1", "INHIBITION": -46.8}, {"smiles": "O=C(CCN1CCC(C(=O)c2cc(F)ccc2F)CC1)NC1CCCC1", "INHIBITION": 64.9}, {"smiles": "Cc1cccc2c1ccn2CCC(=O)Nc1c2c(nn1C)CSC2", "INHIBITION": 13.65}, {"smiles": "CCN(Cc1cccc2c1OCO2)C(=O)NCc1ccccn1", "INHIBITION": -5.39}, {"smiles": "CCC(C)Oc1cc(C(=O)Nc2nnc(C(C)C)[nH]2)ccn1", "note": "(stereo not drawn)", "INHIBITION": 38.67}, {"smiles": "CN(C)CC(=O)N1CC2(CCN(S(=O)(=O)c3ccccc3)C2)C1", "INHIBITION": 39.51}, {"smiles": "CC(C)N(Cc1cccc(Cl)c1)Cc1nnsc1Cl", "INHIBITION": 16.72}, {"smiles": "NC(=O)c1ccccc1-n1cc(-c2cccc(C(=O)O)c2)cn1", "INHIBITION": 0.51}, {"smiles": "CC[C@@H]1N(Cc2ccc(C)o2)CCC[C@]12CCC(=O)N2CCOC", "INHIBITION": 33.74}, {"smiles": "O=C(Cn1nc(-c2ccc(F)cc2)oc1=O)NCCc1ccccc1", "INHIBITION": 20.57}, {"smiles": "Cc1c(NC(=O)c2cnc[nH]2)cccc1C(=O)NC(C)(C)C", "INHIBITION": 5.41}, {"smiles": "CNS(=O)(=O)c1csc(C(=O)N(C)Cc2sccc2C)c1", "INHIBITION": 46.97}, {"smiles": "O=C1COc2c(cccc2C(=O)N2CCCCC2Cn2cccn2)N1", "note": "(stereo not drawn)", "INHIBITION": 63.93}, {"smiles": "CC(C)(CNc1ccccc1S(=O)(=O)C(F)F)N1CCOCC1", "INHIBITION": -64.31}, {"smiles": "O=C(c1c[nH]cn1)N1CCCn2c(nnc2Cn2cccc2)C1", "INHIBITION": 26.44}, {"smiles": "CN(C)c1ccc(C(=O)N2CCCN(Cc3cscn3)CC2)nn1", "INHIBITION": -11.33}, {"smiles": "N#CCCN(C(=O)CN1CCCC1c1cccs1)c1ccccc1F", "note": "(stereo not drawn)", "INHIBITION": -13.06}, {"smiles": "CN1CCO[C@@H]2CN(C(=O)Cc3cccs3)CC[C@@H]2C1", "INHIBITION": 52.96}, {"smiles": "Cn1c(CCCNC(=O)Nc2cn[nH]c2)nc2ccccc21", "INHIBITION": 29.13}, {"smiles": "CCCn1ncc(C(=O)NC(C)c2c(C)nn(CC)c2C)c1C", "note": "(stereo not drawn)", "INHIBITION": -21.14}, {"smiles": "CCOc1ccc(CC(=O)Nc2cnccc2SCCCO)cc1", "INHIBITION": -15.31}, {"smiles": "CO[C@@H]1CCN(Cc2ccoc2)C[C@@H]1Cc1ccccc1", "INHIBITION": 28.46}, {"smiles": "O=C(c1ccccc1-c1nnn[nH]1)N1CCOC(C(F)(F)F)C1", "note": "(stereo not drawn)", "INHIBITION": -12.13}, {"smiles": "CCNc1ncc(C(=O)NCc2csc(-c3ncccn3)n2)cn1", "INHIBITION": -27.47}, {"smiles": "CC(C)CCN(C)Cn1ncc2cn(-c3ccccc3)nc2c1=O", "INHIBITION": 19.45}, {"smiles": "COc1ccc([C@@H]2CN(C(=O)CS(C)(=O)=O)C[C@H]2NC(C)=O)cc1", "INHIBITION": 1.85}, {"smiles": "O=C(c1cscn1)N1CCC2(CN(Cc3ccncc3)C2)C1", "INHIBITION": 55.66}, {"smiles": "Cc1cccc(CN2CCN(C(=O)c3cnc(C)[nH]c3=O)CC2)c1", "INHIBITION": 43.15}, {"smiles": "CN(C)c1nccc(N(C)Cc2ncnn2C)n1", "INHIBITION": 65.42}, {"smiles": "CNC(=O)[C@H]1C[C@H]2CN(C(=O)Nc3ccc(F)cc3)C[C@@H]1O2", "INHIBITION": 56.15}, {"smiles": "O=C(C1CCOC1)N1CCN(Cc2ccc3c(c2)CCO3)CC1", "note": "(stereo not drawn)", "INHIBITION": 47.87}, {"smiles": "CCOCCC(=O)N1CCCCC1CCn1cccn1", "note": "(stereo not drawn)", "INHIBITION": 30.25}, {"smiles": "Cc1ccc(CN2CCOC3(COCCN(C(C)C)C3)C2)s1", "note": "(stereo not drawn)", "INHIBITION": -9.22}]}]}
